VCAM1 TNFa pot = enhances TNF alpha induced VCAM1 expression in HUVEC | HUVEC TNFa-stimulated VCAM-1 immunofluorescence, high-content imaging; scaled per plate to unstimulated/TNFa-only wells | activation, % at 2 µM | 0.19% of 93,000 active;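 active = activation above the screen mean plus 3 SD, with well images confirming the hit on visual review, cut at about 28% in these data, passing the limit was not always enough; inconclusive = activation above that limit but images do not confirm it; inactive = activation not above that limit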;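 note: signal is the number of cytoplasmic VCAM-1 stained grains per positive cell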
VCAM1 pot conf = potentiators of TNFa-induced VCAM1 expression, confirmation, imaging, HUVEC, triplicate retest. shares compounds with VCAM1 TNFa pot. 230 tested, under 10 active. AID 1034. HUVEC TNFa-stimulated VCAM-1 immunofluorescence imaging. activation, % at 2 µM;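 active = activation above 30% in triplicate retests at 2 µM, then confirmed by visual review of the well images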;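 note: scaled per plate between unstimulated and TNFa-stimulated DMSO control wells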
* = called active by the depositor; ? = inconclusive. This excerpt belongs to a sample that is enriched for hits.

SMILES	VCAM1 TNFa pot	others
O=C(COc1ccccc1)Nc1ccc(OC(F)(F)C(F)F)c(NC(=O)COc2ccccc2)c1	-4.4
COc1cccc(NC(=O)C2CC(=O)n3cnnc3S2)c1 (stereo unspecified)	3.3
CCOC(=O)N1CCN(/C=C(\C#N)c2nc3ccccc3s2)CC1	-9.5
O=C(NCc1ccccc1)C1CCCN(C(=O)Nc2ccccc2)C1 (stereo unspecified)	-2.8
O=C(Nc1ccc2oc(-c3ccccc3)nc2c1)c1ccc2c(c1)OCCO2	30.4*	VCAM1 pot conf=-9.7
CCOC(=O)c1cc(C)n(CCc2ccccc2)c1C	-9.0
CCn1c2ccccc2c2cc(C3N=C(N)Nc4nc5ccccc5n43)ccc21 (stereo unspecified)	53.6*	VCAM1 pot conf=-8.8
Cc1ccc(NC(=O)c2cc(-c3ccco3)on2)cc1C	-0.2
CCc1nc2cc(C)nn2c2nc3ccccc3n12	2.8
O=C(O)c1cc2nc3c(c(C(F)(F)F)n2n1)CCc1ccccc1-3	-84.8
COc1ccc(CCNC(=O)C2CCN(S(=O)(=O)N3CCCCCC3)CC2)cc1OC	3.4
CCOC(=O)c1ccccc1NC(=O)c1ccc2c(=O)n3c(nc2c1)CCCCC3	-1.7
CC1CCCN(c2nc3ccsc3c(=O)s2)C1 (stereo unspecified)	-91.5
O=C(NC(Cc1ccccc1)C(=O)O)c1ccc(S(=O)(=O)N2CCCCC2)cc1 (stereo unspecified)	-4.1
CCCOc1c(Br)cc(C(=O)NCC)cc1OC	-4.1
COc1ccc(-n2cnnc2SCCC#N)cc1	?	VCAM1 pot conf=-8.3
COCCNC(=O)CC(c1ccccc1)c1ccccc1	10.7
CSc1nc2ccccc2cc1/C=C(\C#N)c1ccc(Cl)c(Cl)c1	-20.5
CC(C)NC(=O)CC1Nc2c3ccccc3nc(=S)n2C1=O (stereo unspecified)	-2.1
CCOC(=O)Cc1csc(NC(=O)CSc2nc(N)c3c(C)c(C)sc3n2)n1	32.6*	VCAM1 pot conf=-14.4
COC(=O)c1cc(OC)c(OCc2cc(C(=O)OC)oc2C)c(OC)c1	53.0*	VCAM1 pot conf=-10.5
N#CCCNC(=O)CCN1CCOCC1	-2.1
Cc1ccc(-n2ccnc2SCC(=O)O)c(C)c1	-2.2
CCOc1ccccc1N1CCN(C(=O)c2cccc(-c3ccc(O)cc3)c2)CC1	-44.4
CCOC(=O)c1cnn(-c2cc(C)c3ccccc3n2)c1N	-1.8
SMILES	VCAM1 TNFa pot	others
Cc1ccc(NC(=O)c2ccc(-c3nn(C)c(=O)c4ccccc34)cc2)c(C)c1	5.4
c1ccc2cc(OCc3nc4ccccc4[nH]3)ccc2c1	65.5*	VCAM1 pot conf=-4.5
NC(=O)C1CCN(C(=O)CCCCCn2c(=O)[nH]c3ccsc3c2=O)CC1	?	VCAM1 pot conf=-6.7
Cc1nn(Cc2ccc([N+](=O)[O-])cc2)c(=O)n1-c1cccc(F)c1	-9.4
Cc1nc(SCC(=O)N(C)Cc2ccco2)c2c(C)c(C)sc2n1	-1.0
CCC(CC)C(=O)NCCc1ccc(S(N)(=O)=O)cc1	-12.6
Cc1cc2nc3c(c(=O)n2[nH]1)CCCC3	3.2
CCc1ccc(N/C(SCc2ccccc2C)=C(/C#N)C(=O)NCc2ccco2)cc1	-4.2
Cc1cc(N2C(=O)CC(N3CCN(c4ccc(C(=O)c5cccs5)cc4)CC3)C2=O)no1 (stereo unspecified)	3.3
N#Cc1cnn(-c2ccccc2)c1N	-9.9
CC1CCc2c(C(=O)NCC3CCCO3)csc2C1 (stereo unspecified)	7.2
Cc1nnc(SCc2cccc(Oc3ccccc3)c2)n1N	-9.9
CC1CCCC(NC(=S)Nc2ccc(SC(F)F)cc2)C1C (stereo unspecified)	-3.4
COc1ccc(CNC(=O)c2ccc(CN3CCOCC3)cc2)cc1	-7.8
Nc1ccccc1NC(=O)c1ccccc1	-1.5
CCOC(=O)c1cnc2c(C(=O)OC)cccc2c1NCCN1CCOCC1	-40.0
Cc1ccc(Sc2ncccc2COC(=O)Nc2c(C)cccc2C)cc1	35.9
COc1ccc(-n2c(SCC(=O)N3CCOCC3)nc(O)c(Cc3ccccc3)c2=O)cc1	-30.0
Cc1ccc(N2CN=c3s/c(=C\c4cccnc4)c(=O)n3C2)cc1	98.3*	VCAM1 pot conf=1.3
CC(C)(C)c1ccc(NC(=O)COC(=O)C2=COCCO2)cc1	5.2
O=C(c1cnsn1)N1CCN(c2ccccc2)CC1	26.7
CCCCn1nnc(NC(=O)Cc2ccc(Cl)cc2)n1	-2.2
COc1ccc(NC(=O)COc2ccc(/C=N/n3c(C)nnc3C)cc2OC)cc1	-0.6
CC(C)N(CCc1ccncc1)C(=O)Nc1ccc(Cl)c(Cl)c1	38.5*	VCAM1 pot conf=-2.8
CCCc1cc2c(=O)c(-c3ccc4c(c3)OCCO4)c(C)oc2cc1OS(C)(=O)=O	10.0
SMILES	VCAM1 TNFa pot	others
CCc1noc(C)c1C(=O)N1CCOCC1	20.7
Cc1cc(C(F)(F)F)nc(NCc2cccnc2)n1	?	VCAM1 pot conf=-16.9
COc1ccc(N/C(=N\c2nc(C)cc(C)n2)NC(=O)C(C)C)cc1OC	2.7
O=C(Nc1ccc(N2CCOCC2)nc1)c1ccc(Cl)cc1	-2.9
CCN1CCN(Cc2c(C)[nH]c3ccc(C(=O)OC)cc3c2=O)CC1	-96.0
O=C(NCCO)C1(c2ccccc2)CCCC1	7.7
Cc1ccc(C(C)NC(=O)/C(C#N)=C\c2c(C)[nH]c3ccccc23)cc1 (stereo unspecified)	51.8*	VCAM1 pot conf=-14.9
Cn1c(CCNC(=O)c2ccco2)nc2cc(NC(=O)NC3CCCCC3)ccc21	3.7
O=[N+]([O-])c1ccc(O)c(/C=N/Nc2ccc(Cl)nn2)c1	-63.4
CCCCCCCC1CC(CSc2ncn[nH]2)OC1=O (stereo unspecified)	88.9*	VCAM1 pot conf=-14.4
CCOC(=O)c1ccc(-n2nc(C(F)(F)F)c3c(C)cc(=O)oc32)cc1	57.1*

Source: PubChem BioAssay (Columbia University Molecular Screening Center)
